Data reported in PubChem BioAssay AID504607 (Sanford-Burnham Center for Chemical Genomics, 2011).
Screen size: about 6,200 compounds; about 4,800 (77%) were called active. So high a share suggests a set chosen from earlier hits. A selection follows. A number with no mark means an inactive call.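 How the source made its calls: active means mean inhibition at 8 µM reaching about 37%, which flags the compound as non-specific (limit read from the data); inactive means the rest.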

Assay: full-length luciferase signal inhibition, confirmation, counter-screen for Mdm2/MdmX interaction inhibitor project, cell-based, single concentration, SaOS-2 (AID 504607);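 further: p53-null SaOS-2 cells with luciferase driven by a doxycycline-inducible promoter; compound on cells about two nights before reading with doxycycline added after day one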
Conditions: SaOS-2 full-length luciferase counterscreen, luminescence; at 8 µM; hits give high values
For `CNC(=O)O/N=C(\N)Cc1csc2ccccc12`, the inhibition was 81.2% (active).
With `O=Cc1cn(Cc2ccc(F)cc2Cl)c2ccccc12` the inhibition was 35.1%.
With `Cc1cc2ccccn2c1C(C[N+](=O)[O-])c1c(F)cccc1Cl` (centres undefined) the inhibition was 29.6%.
With `O=C1NC(=O)N(CCc2ccc(F)cc2)C(=O)/C1=C/C=C/c1ccccc1` the inhibition was 83.8% (active).
With `CNC(=O)O/N=C(\N)Cc1csc2ccc(Cl)cc12` the inhibition was 126% (active).
With `O=C1C2(Cl)C3(Cl)C4(Cl)C(Cl)(Cl)C5(Cl)C3(Cl)C1(Cl)C5(Cl)C24Cl` (centres undefined) the inhibition was 46.6% (active).
In the case of `CCCCCCCCCCCCn1ccc(=N)cc1`, the inhibition is reported as 52.1% (active).
With `COC(=O)C1=C(c2ccc(F)cc2OCc2ccccc2)C[C@@H]2CC[C@H]1N2C(=O)NCc1ccc2[nH]ccc2c1` the inhibition was 94.7% (active).
`CCOc1ccc(-c2cc(C)[n+](CCN(CC)CC)c(-c3ccc(OCC)cc3)c2)cc1` gave an inhibition of 22.3%.
